These results are taken from PubChem BioAssay (EPA / NIEHS).

In assay [1] the test system is Sodium/Iodide Symporter (NIS), SLC5A5 (gene 6528). Nature of the assay: CPHEA_Stoker_NIS_Inhibition_RAIU: CPHEA's Radioactive Iodide Uptake (RAIU) Assay for Sodium/Iodide Symporter (NIS) Inhibition, Stoker and Laws Labs (AID 2283841). The method, boiled down:
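HEK293T cells stably expressing human NIS (hNIS-HEK293T-EPA) were exposed to test chemicals at 0.001–100uM (0.5% final DMSO) with 125I at a final 329pM in HBSS/10mM HEPES pH 7.4. After 2 hours at room temperature and ice-cold washes, intracellular 125I was counted as CPM and normalized to DMSO wells.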

The nature of assay [2]: CPHEA_Stoker_NIS_Cytotoxicity: Cytotoxicity Assessment for CPHEA's Radioactive Iodide Uptake (RAIU) Assay for Sodium/Iodide Symporter (NIS) Inhibition, Stoker and Laws Labs (AID 2283897). A digest of the protocol:
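hNIS-HEK293T-EPA human kidney cells were exposed for 2 hours at room temperature to test chemicals (0.001–100uM, 0.5% final DMSO) in HEPES-buffered HBSS, pH 7.4. Viability was read as ATP content by luciferase bioluminescence, loss of signal versus DMSO.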

Assay [3] deals with zebrafish Thyroid Hormone Receptor alpha (TRa), thraa (gene 30670) (UniProt Q98867). Nature of the assay: ATG_zfTRa_XSP2: Attagene TRANS-FACTORIAL Multi-Species (XSP1) HepG2 Assay for zebrafish Thyroid Hormone Receptor alpha (TRa) (AID 2283832).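 Also: actives raise zebrafish TRa-Gal4 reporter transcript above DMSO baseline.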 The method, boiled down:
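Readout is reporter mRNA induction, quantified by RT-PCR and capillary electrophoresis with fluorescent labelling, after 24 h compound exposure of transiently transfected HepG2 cells carrying NR-Gal4 chimera reporters. Activity fitted upward relative to DMSO.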

Assay [4] concerns zebrafish Peroxisome Proliferator-activated Receptor gamma (PPARg), gene 557037. Nature of the assay: ATG_zfPPARg_XSP2: Attagene TRANS-FACTORIAL Multi-Species (XSP2) HepG2 Assay for zebrafish Peroxisome Proliferator-activated Receptor gamma (PPARg) (AID 2283833).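 Also: reporter mRNA from a zebrafish PPARg GAL4 chimera measured by RT-PCR and capillary electrophoresis; actives increase reporter signal over DMSO so AC50 reflects activation.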 A digest of the protocol:
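Transfect HepG2 with multiplexed GAL4-UAS reporter constructs; dose chemical 24 h; isolate RNA, reverse-transcribe, PCR-amplify, label and digest reporter products; resolve by capillary electrophoresis. Activity taken as increase over DMSO.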

Assay [5] is described as follows: ATG_M_61_XSP2: Attagene TRANS-FACTORIAL Multi-Species (XSP2) HepG2 Assay for M61 Transcription Factor (Internal Marker) (AID 2283835; active = hit-call score of the fitted dose curve at least 0.9, where 1 is the maximum; inactive = score below 0.9;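 also: active means a rise in signal above the DMSO baseline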). The method, boiled down:
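Internal background marker, read as RT-PCR/capillary-electrophoresis reporter mRNA 24 h post-dose in transiently transfected HepG2 cells. Androgen receptor stimulated with 3 nM 6-alpha-fluorotestosterone plus 1.5 nM norgestrel; gain of signal versus DMSO analysed.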

Assay [6] deals with zebrafish Thyroid Hormone Receptor beta (TRb), thrb (gene 30607) (UniProt Q9PVE4). The assay is described as follows: ATG_zfTRb_XSP2: Attagene TRANS-FACTORIAL Multi-Species (XSP1) HepG2 Assay for zebrafish Thyroid Hormone Receptor beta (TRb) (AID 2283836). A digest of the protocol: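 Reporter transcripts were measured by RT-PCR with fluorescent primer extension and capillary electrophoresis, 24 h after chemical dosing of transiently transfected HepG2 cells. Activity was scored as upward signal versus DMSO baseline.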

Assay [7] has as its target frog Thyroid hormone Receptor alpha (TRa), thra-a (gene 397942) (UniProt P15204). The assay is described as follows: ATG_frTRa_XSP2: Attagene TRANS-FACTORIAL Multi-Species (XSP2) HepG2 Assay for frog Thyroid hormone Receptor alpha (TRa) (AID 2283839). The method, boiled down:
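Read-out: fluorescent reporter-transcript fragments resolved by capillary electrophoresis after RT-PCR and HpaI cut. Human HepG2 liver cells carry a transfected frog TRα-Gal4 chimera driving a UAS reporter; 24 h exposure, DMSO baseline, positive-direction fit.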

Assay [8] can be described thus: CEETOX_H295R_11DCORT_noMTC: CeeTox H295R High-throughput Steroidogenesis Assay for 11-Deoxycortisol (11DCORT), maximum tolerated concentration (MTC) filtered results only (AID 2283911; active = hit-call score of the fitted dose curve at least 0.9, where 1 is the maximum; inactive = score below 0.9). The settings on record: actives raise or lower the signal. The method, boiled down:
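H295R, OECD 456-based; 10 uM forskolin 48 h → compound (0.1% DMSO) 48 h → medium extracted, 11DCORT by LC-MS/MS. Gain/loss vs DMSO control, all concentrations kept regardless of MTT viability.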

Assay [9] in a line: CEETOX_H295R_OHPREG_noMTC: CeeTox H295R High-throughput Steroidogenesis Assay for OH-Pregnenolone (OHPREG), maximum tolerated concentration (MTC) filtered results only (AID 2283912; active = hit-call score of the fitted dose curve at least 0.9, where 1 is the maximum; inactive = score below 0.9). The settings on record: actives raise or lower the signal. A digest of the protocol: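 Medium 17alpha-hydroxypregnenolone quantified by reverse-phase HPLC-MS/MS after 48 h chemical exposure of forskolin-prestimulated (10 uM, 48 h) H295R, 0.1% DMSO final. Fitting bidirectional relative to DMSO; no maximum-tolerated-concentration filtering applied.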

Assay [10] is described as follows: CEETOX_H295R_OHPROG_noMTC: CeeTox H295R High-throughput Steroidogenesis Assay for OH-Progesterone (OHPROG), maximum tolerated concentration (MTC) filtered results only (AID 2283914; active = hit-call score of the fitted dose curve at least 0.9, where 1 is the maximum; inactive = score below 0.9). The settings on record: actives raise or lower the signal. The method, boiled down:
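After 48 h forskolin (10 uM) prestimulation, H295R adrenal cells received test chemical in 0.1% DMSO for 48 h. Medium 17alpha-hydroxyprogesterone was MTBE-extracted and measured by HPLC-MS/MS; gain or loss relative to DMSO, no MTT-based MTC filtering.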

A short description of assay [11]: CEETOX_H295R_CORTISOL_noMTC: CeeTox H295R High-throughput Steroidogenesis Assay for Cortisol, maximum tolerated concentration (MTC) filtered results only (AID 2283916; active = hit-call score of the fitted dose curve at least 0.9, where 1 is the maximum; inactive = score below 0.9). The settings on record: actives raise or lower the signal. The method, boiled down:
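Cortisol secretion measured by LC-MS/MS after 48 h chemical treatment (final 0.1% DMSO) of forskolin-primed (10 uM, 48 h) H295R cells; gain or loss fitted relative to DMSO, without maximum-tolerated-concentration filtering.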

The nature of assay [12]: CEETOX_H295R_CORTIC_noMTC: CeeTox H295R High-throughput Steroidogenesis Assay for Corticosterone (CORTIC), maximum tolerated concentration (MTC) filtered results only (AID 2283917; active = hit-call score of the fitted dose curve at least 0.9, where 1 is the maximum; inactive = score below 0.9). As to conditions: actives raise or lower the signal. The method, boiled down:
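Human adrenal H295R cells were prestimulated 48 h with 10 uM forskolin, then exposed 48 h to chemical in 0.1% DMSO. Medium corticosterone was MTBE-extracted and quantified by HPLC-MS/MS; bidirectional fits versus DMSO, concentrations not MTC-filtered.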

Assay [13] in a line: CEETOX_H295R_DOC_noMTC: CeeTox H295R High-throughput Steroidogenesis Assay for DOC, maximum tolerated concentration (MTC) filtered results only (AID 2283918; active = hit-call score of the fitted dose curve at least 0.9, where 1 is the maximum; inactive = score below 0.9). As to conditions: actives raise or lower the signal. A digest of the protocol: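 11-Deoxycorticosterone secreted by human adrenal H295R cells quantified by HPLC-MS/MS after 48 h chemical exposure (0.1% DMSO), following 48 h 10 uM forskolin prestimulation. Concentrations not filtered by MTT-derived MTC; bidirectional fitting.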

The nature of assay [14]: CEETOX_H295R_ESTRADIOL_noMTC: CeeTox H295R High-throughput Steroidogenesis Assay for Estradiol, maximum tolerated concentration (MTC) filtered results only (AID 2283919; active = hit-call score of the fitted dose curve at least 0.9, where 1 is the maximum; inactive = score below 0.9). The settings on record: actives raise or lower the signal. The method, boiled down:
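Readout: dansyl-derivatized estradiol quantified by LC-MS/MS in medium from H295R cells dosed 48 h (0.1% DMSO) following 48 h forskolin (10 uM) prestimulation. Gain or loss of signal fitted against DMSO; no MTC filtering applied.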

Assay [15] can be described thus: CEETOX_H295R_PROG_noMTC: CeeTox H295R High-throughput Steroidogenesis Assay for Progesterone (PROG), maximum tolerated concentration (MTC) filtered results only (AID 2283920; active = hit-call score of the fitted dose curve at least 0.9, where 1 is the maximum; inactive = score below 0.9). As to conditions: actives raise or lower the signal. The method, boiled down: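 Progesterone secreted into medium was measured by HPLC-MS/MS after MTBE extraction, following 48 h chemical exposure (0.1% DMSO) of forskolin-prestimulated (10 uM, 48 h) H295R adrenal cells. Gain or loss fitted against DMSO; no MTC filtering.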

Assay [16] deals with Nuclear receptor subfamily 1 group I member 2 (Mus musculus) (UniProt O54915). Nature of the assay: ATG_mPXR_XSP2: Attagene TRANS-FACTORIAL Multi-Species (XSP1) HepG2 Assay for mouse Pregnane X Receptor (PXR) (AID 2283831). The method, boiled down:
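Transient HepG2 transfection, multiplexed GAL4-UAS reporters, NR-GAL4 chimeras. 24 h compound exposure. Readout: reporter mRNA, RT-PCR, fluorescent capillary electrophoresis; positive direction vs DMSO baseline.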

For assay [17], the system named is turtle Thyroid Hormone Receptor, alpha (TRa), gene 101949057. The assay is described as follows: ATG_trTRa_XSP2: Attagene TRANS-FACTORIAL Multi-Species (XSP1) HepG2 Assay for turtle Thyroid Hormone Receptor, alpha (TRa) (AID 2283834).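 Also: hits raise reporter mRNA over the DMSO baseline so AC50 marks activators.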 A digest of the protocol: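 Readout: reporter mRNA induction, fluorescence after RT-PCR, HpaI digestion and capillary electrophoresis. Transiently transfected HepG2, exogenous NR-Gal4 chimera driving GAL4-UAS reporter, 24 h compound exposure. Activity fitted upward relative to DMSO baseline.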

The nature of assay [18]: ATG_XTT_Cytotoxicity_XSP2: Cytotoxicity Assessment in the Attagene TRANS-FACTORIAL Multi-Species (XSP2) HepG2 Assay (AID 2283837). A digest of the protocol:
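XTT-based cell number read-out in human HepG2 liver cells carrying transfected reporter units, measured 24 h after chemical dosing. Activity is signal loss versus DMSO baseline.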

Assay [19] deals with human Thyroid hormone Receptor alpha (TRa), THRA (gene 7067) (UniProt P10827). The assay is described as follows: ATG_hTRa_XSP2: Attagene TRANS-FACTORIAL Multi-Species (XSP2) HepG2 Assay for human Thyroid hormone Receptor alpha (TRa) (AID 2283838). A digest of the protocol: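 Gain-of-signal in reporter mRNA, relative to DMSO, after 24 h dosing of transfected HepG2; quantitation by RT-PCR fragment analysis on capillary electrophoresis.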

For assay [20], the target named is human Thyroid hormone Receptor beta (TRb), THRB (gene 7068) (UniProt P10828). Nature of the assay: ATG_hTRb_XSP2: Attagene TRANS-FACTORIAL Multi-Species (XSP2) HepG2 Assay for human Thyroid hormone Receptor beta (TRb) (AID 2283840).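 Also: actives raise reporter mRNA so potency reflects agonist-like gain of signal.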 The method, boiled down: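 Read-out: reporter mRNA induction (RT-PCR, 6-FAM labeling, capillary electrophoresis), gain-of-signal relative to DMSO baseline. Transiently transfected HepG2 TRANS multiplex (NR-Gal4 chimeras, GAL4-UAS reporters), 24 h chemical exposure; medium contained 3 nM 6-alpha-fluorotestosterone plus 1.5 nM norgestrel.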

One may read the AC50 as the concentration giving half of the maximal activity seen.

Structures are written as SMILES. Several values for one entry are separate records, joined by “and”; a condition that tells them apart may be missing. Equal values may be shown once. Results filed as inconclusive are left out. Some compounds were tested as several samples or in several runs, with calls that do not always agree. Activity calls are given as the source filed them. The calls were made as follows, unless noted: active = hit-call score of the fitted dose curve at least 0.9, where 1 is the maximum; inconclusive = response in the unintended direction; inactive = score below 0.9.

Sequence of frog Thyroid hormone Receptor alpha (TRa), thra-a (gene 397942) (P15204 whole entry, looked up, the tested form may be a part): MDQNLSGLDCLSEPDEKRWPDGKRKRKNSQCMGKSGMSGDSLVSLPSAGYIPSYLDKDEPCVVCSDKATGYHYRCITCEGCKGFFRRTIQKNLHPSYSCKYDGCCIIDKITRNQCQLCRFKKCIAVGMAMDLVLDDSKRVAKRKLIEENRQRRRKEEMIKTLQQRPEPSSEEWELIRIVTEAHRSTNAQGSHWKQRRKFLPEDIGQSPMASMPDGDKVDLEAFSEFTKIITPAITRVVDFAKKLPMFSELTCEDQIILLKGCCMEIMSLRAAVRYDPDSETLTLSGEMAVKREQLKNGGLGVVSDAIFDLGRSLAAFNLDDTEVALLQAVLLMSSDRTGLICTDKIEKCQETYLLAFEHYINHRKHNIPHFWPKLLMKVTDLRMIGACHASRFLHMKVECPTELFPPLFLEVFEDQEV
Sequence of Nuclear receptor subfamily 1 group I member 2 (Mus musculus) (O54915 whole entry, looked up, the tested form may be a part): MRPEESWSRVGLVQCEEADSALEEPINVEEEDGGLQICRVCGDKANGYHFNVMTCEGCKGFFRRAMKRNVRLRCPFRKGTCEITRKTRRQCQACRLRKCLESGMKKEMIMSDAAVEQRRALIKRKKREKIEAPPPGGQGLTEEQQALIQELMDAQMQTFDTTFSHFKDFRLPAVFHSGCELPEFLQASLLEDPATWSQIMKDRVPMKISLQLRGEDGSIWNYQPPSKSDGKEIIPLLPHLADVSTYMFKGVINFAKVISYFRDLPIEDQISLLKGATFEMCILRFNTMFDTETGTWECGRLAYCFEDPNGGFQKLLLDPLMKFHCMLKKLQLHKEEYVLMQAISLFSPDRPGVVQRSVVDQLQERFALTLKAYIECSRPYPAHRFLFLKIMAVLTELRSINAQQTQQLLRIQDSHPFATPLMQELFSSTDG
Sequence of human Thyroid hormone Receptor alpha (TRa), THRA (gene 7067) (P10827 whole entry, looked up, the tested form may be a part): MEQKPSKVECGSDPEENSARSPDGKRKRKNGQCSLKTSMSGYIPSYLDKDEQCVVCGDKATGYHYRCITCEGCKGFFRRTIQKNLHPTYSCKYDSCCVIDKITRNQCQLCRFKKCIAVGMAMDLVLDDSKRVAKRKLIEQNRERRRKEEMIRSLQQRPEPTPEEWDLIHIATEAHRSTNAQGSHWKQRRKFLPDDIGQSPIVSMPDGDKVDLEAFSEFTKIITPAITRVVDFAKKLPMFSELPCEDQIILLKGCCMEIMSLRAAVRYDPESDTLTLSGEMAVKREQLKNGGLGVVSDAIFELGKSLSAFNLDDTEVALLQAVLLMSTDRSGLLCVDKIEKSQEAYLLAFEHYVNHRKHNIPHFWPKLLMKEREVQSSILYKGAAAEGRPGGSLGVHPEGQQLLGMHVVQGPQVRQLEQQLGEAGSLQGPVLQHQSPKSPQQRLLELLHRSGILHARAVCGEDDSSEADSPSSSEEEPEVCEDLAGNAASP
Sequence of zebrafish Thyroid Hormone Receptor beta (TRb), thrb (gene 30607) (Q9PVE4 whole entry, looked up): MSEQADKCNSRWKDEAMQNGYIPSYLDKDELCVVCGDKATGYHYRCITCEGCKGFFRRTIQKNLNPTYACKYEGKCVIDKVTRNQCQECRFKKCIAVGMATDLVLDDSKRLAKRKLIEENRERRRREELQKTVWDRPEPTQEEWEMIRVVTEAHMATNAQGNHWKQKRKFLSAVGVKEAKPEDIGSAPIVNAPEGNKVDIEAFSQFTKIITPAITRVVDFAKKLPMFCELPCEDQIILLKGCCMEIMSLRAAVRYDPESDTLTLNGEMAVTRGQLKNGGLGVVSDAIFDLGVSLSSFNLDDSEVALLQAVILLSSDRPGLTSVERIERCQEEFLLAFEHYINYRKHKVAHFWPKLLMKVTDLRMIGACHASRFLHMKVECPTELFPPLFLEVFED
Sequence of human Thyroid hormone Receptor beta (TRb), THRB (gene 7068) (P10828 whole entry, looked up, the tested form may be a part): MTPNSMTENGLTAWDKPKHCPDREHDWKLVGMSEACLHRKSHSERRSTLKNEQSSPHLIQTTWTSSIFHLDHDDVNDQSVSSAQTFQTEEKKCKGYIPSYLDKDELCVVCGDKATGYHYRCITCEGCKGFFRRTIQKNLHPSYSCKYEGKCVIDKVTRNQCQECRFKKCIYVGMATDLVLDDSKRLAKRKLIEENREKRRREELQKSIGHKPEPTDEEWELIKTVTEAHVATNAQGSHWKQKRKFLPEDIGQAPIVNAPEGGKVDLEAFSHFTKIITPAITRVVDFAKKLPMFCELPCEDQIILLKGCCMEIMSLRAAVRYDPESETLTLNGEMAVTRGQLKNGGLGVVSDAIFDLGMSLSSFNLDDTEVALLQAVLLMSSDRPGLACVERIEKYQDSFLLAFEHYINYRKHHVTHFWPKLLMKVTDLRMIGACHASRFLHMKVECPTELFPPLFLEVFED
Sequence of zebrafish Thyroid Hormone Receptor alpha (TRa), thraa (gene 30670) (Q98867 whole entry, looked up, the tested form may be a part): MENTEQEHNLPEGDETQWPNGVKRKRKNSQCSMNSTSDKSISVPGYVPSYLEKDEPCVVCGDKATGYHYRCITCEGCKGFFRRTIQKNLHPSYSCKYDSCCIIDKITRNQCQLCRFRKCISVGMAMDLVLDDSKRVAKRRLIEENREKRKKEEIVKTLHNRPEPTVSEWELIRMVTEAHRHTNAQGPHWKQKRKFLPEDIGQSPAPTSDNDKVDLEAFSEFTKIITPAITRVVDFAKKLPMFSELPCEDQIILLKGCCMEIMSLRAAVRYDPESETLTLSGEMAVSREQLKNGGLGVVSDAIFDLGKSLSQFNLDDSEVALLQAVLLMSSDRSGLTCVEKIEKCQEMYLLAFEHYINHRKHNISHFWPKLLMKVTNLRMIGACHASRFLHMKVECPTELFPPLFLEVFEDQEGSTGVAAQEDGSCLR

For the compound `FC(F)(F)C(F)(F)C(F)(F)C(F)(F)C(F)(F)C(F)(F)CCI`, the outcome in [1] and in assay [2] was inactive.

On to `CC(C)(C)c1cc(O)c(C(C)(C)C)cc1O`, for which the call in assay [3], in assay [4], in assay [5], in [6], in [7] and in assay [1] was inactive. In addition, in [2], the outcome was inactive.

Regarding `Oc1ccc2ccccc2c1N=Nc1ccccc1`, the result in [1] and in assay [2] was inactive.

For the compound `O=C(N[C@@H](Cc1ccccc1)[C@@H](O)C(=O)N1C[C@@H](O)[C@@H](O)C1)c1cc2cc(Cl)ccc2[nH]1`, in assay [2], the outcome was inactive.

With `Oc1ccc2c(c1)OC[C@@H](N1CCC(O)(c3ccc(F)cc3)CC1)[C@H]2O`, the outcome in assay [1] and in assay [2] was inactive.

`CCCCC(CC)COC(=O)CC(C(=O)OCC(CC)CCCC)S(=O)(=O)O` (stereo not given): the result in assay [1] and in assay [2] was inactive.

Consider `CN[C@H]1CC[C@@H](c2ccc(Cl)c(Cl)c2)c2ccc(S(N)(=O)=O)cc21`, for which the outcome in assay [2] was inactive.

As for `CCc1c(C(=O)NN2CCCCC2)nn(-c2ccc(Cl)cc2Cl)c1-c1ccc(Br)cc1`, the outcome in assay [2] was inactive.

`COc1ccc(S(=O)(=O)N2C(=O)[C@@](c3ccccc3OC)(N3C[C@H](O)C[C@H]3C(=O)N(C)C)c3cc(Cl)ccc32)c(OC)c1`: the outcome in [1] and in [2] was inactive.

Regarding `Cc1oc(-c2ccccc2)nc1CCOc1cccc2c1ccn2CCC(=O)O`, the outcome in assay [2], in assay [9], in assay [10], in assay [11], in [12] and in assay [14] was inactive. Moreover, the AC50 in [8] is 9.6 µM (active); in [13], 6.44 µM (active); in [15], 12.9 µM (active).

As for `Nc1ccccc1N`, the outcome in assay [1] and in assay [2] was inactive.

Take `C=CCOC(=O)c1ccccc1C(=O)OCC=C`: the AC50 in assay [16] was 27.5 µM (active). Further, the compound was classed as inactive in assay [16], in [3], in assay [4], in assay [17], in assay [5] and in assay [6]. Besides, the result in assay [18], in assay [19], in assay [7], in assay [20], in assay [9] and in assay [10] was inactive. Besides, in [15], the result was inactive.

Consider `NC(=O)Cn1c(=O)cc(CCN2CCN(c3nccc4sccc34)CC2)c2ccc(F)cc21`, for which the outcome in assay [1] and in [2] was inactive.

Take `Cc1ccc(C)c(C)c1`: the outcome in assay [2] was inactive.

For the compound `CCCc1cc(=O)[nH]c(=S)[nH]1`, the call in assay [16], in assay [4], in [17], in [6], in assay [19] and in assay [7] was inactive.

For `CC(=O)C(C)=CC1C(C)=CCCC1(C)C` (stereo not given), the AC50 in [16] is 8.16 µM (active) and 12.9 µM (active). For the same compound, the call in assay [4], in assay [17], in assay [5], in assay [6], in assay [18] and in assay [7] was inactive.

For `O=c1c(O)c(-c2ccc(O)c(O)c2)oc2cc(O)cc(O)c12`, the result in assay [1] and in assay [2] was inactive.

In the case of `O=C(OCCCCCOC(=O)c1ccccc1)c1ccccc1`, the result in [2], in assay [8], in [9], in assay [10], in assay [11] and in [12] was inactive. Besides, the call in assay [13] was inactive.
